The text below walks through data of PubChem BioAssay (EPA / NIEHS).

Activity calls are given as the source filed them. The calls were made as follows: active = hit-call score of the fitted dose curve at least 0.9, where 1 is the maximum; inactive = score below 0.9.

Assay [1] is described as follows: ATG_CRE_CIS: Attagene CIS-FACTORIAL HepG2 Assay for human cAMP Responsive Element (CRE) binding protein 3 (AID 2282926). The conditions noted are these: HepG2 CRE cis-reporter, Attagene multiplexed mRNA; actives raise or lower the signal. In short, it runs like this: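 Endogenous transcription factor activity read via CRE-regulated reporter transcripts in transfected HepG2 cells. After 24 h exposure, RNA was reverse-transcribed, amplified, fluorescently labelled and sized by capillary electrophoresis; gain or loss fitted against DMSO.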

Assay [2] deals with CCAAT/enhancer-binding protein beta (Homo sapiens) (UniProt P17676). Briefly: ATG_C_EBP_CIS: Attagene CIS-FACTORIAL HepG2 Assay for human CCAAT/Enhancer Binding Protein (C/EBP) beta (AID 2282927). The conditions noted are these: HepG2 Attagene cis-factorial transcription factor reporter; actives raise or lower the signal. In short, it runs like this:
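HepG2, transient MRTU transfection, 24 h treatment. RT-PCR plus CE fluorescence; DMSO negative control, bidirectional fit.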

Assay [3] can be described thus: ATG_CMV_CIS: Attagene CIS-FACTORIAL HepG2 Assay for human CMV (Internal Marker) (AID 2282928).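 Also: endpoint acts as a background internal control marker rather than a target.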 The conditions noted are these: HepG2 CMV promoter reporter, transcription factor profiling; actives raise or lower the signal. In a few lines: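 Reporter transcripts from transfected HepG2 cells are isolated after 24 h of chemical dosing, reverse-transcribed and amplified. Fragments labeled with 6-FAM are cut with HpaI and quantified by capillary electrophoresis; DMSO defines baseline.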

Assay [4] can be described thus: ATG_DR4_LXR_CIS: Attagene CIS-FACTORIAL HepG2 Assay for human Liver X Receptor (LXR), DR4 submotif (AID 2282929). Particulars: HepG2 Attagene DR4 cis-reporter, mRNA transcription; actives raise or lower the signal. In a few lines:
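Transiently transfected HepG2 liver cells; cis-regulated reporters; 24 h dosing. RT-PCR plus CE read-out of reporter mRNA. DMSO baseline, bidirectional curve fitting.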

Assay [5] concerns the target Aryl hydrocarbon receptor (Homo sapiens) (UniProt P35869). Put plainly: ATG_Ahr_CIS: Attagene CIS-FACTORIAL HepG2 Assay for human Aryl Hydrocarbon Receptor (Ahr) (AID 2282930). Particulars: HepG2 AhR cis-factorial reporter transcription; actives raise or lower the signal. In a few lines: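 Endogenous factor activity is tracked through cis-promoter reporter units transfected into HepG2 cells. Transcript levels at 24 h are read by fluorescent RT-PCR and capillary electrophoresis, with activity in either direction scored relative to DMSO.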

Assay [6] in a line: ATG_AP_1_CIS: Attagene CIS-FACTORIAL HepG2 Assay for human Activator Protein 1 (AP-1) (AID 2282931). Particulars: HepG2 Attagene cis-factorial AP-1 reporter mRNA; actives raise or lower the signal. In short, it runs like this: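 We transfected HepG2 cells transiently with a set of cis-regulated reporter transcription units, dosed them for 24 h, and quantified reporter mRNA via RT-PCR and capillary electrophoresis, scoring gain or loss of signal relative to DMSO.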

The nature of assay [7]: ATG_AP_2_CIS: Attagene CIS-FACTORIAL HepG2 Assay for human Activator Protein 2 (AP-2) (AID 2282932). Particulars: HepG2 AP-2 cis-reporter, Attagene transcription factor profiling; actives raise or lower the signal. In a few lines: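 Read-out: fluorescent reporter mRNA via RT-PCR and capillary electrophoresis, 24 h post-dose in transiently transfected HepG2. Endogenous factors drive cis-promoter reporters; gain or loss of signal fitted bidirectionally against DMSO.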

Assay [8] in a line: ATG_BRE_CIS: Attagene CIS-FACTORIAL HepG2 Assay for human Bone Morphogenetic Protein (BMP) Response Element (BRE) (AID 2282933). Particulars: HepG2 BMP response element reporter, Attagene transcription factor profiling; actives raise or lower the signal. In short, it runs like this: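 Transient MRTU transfection of human HepG2 liver cells; 24 h compound treatment; total RNA isolated, reverse-transcribed, PCR-amplified, 6-FAM labelled, HpaI-cut, capillary electrophoresis. DMSO = negative control/baseline, bidirectional fit.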

Assay [9] addresses Transcription factor E2F1 (Homo sapiens) (UniProt Q01094). Briefly: ATG_E2F_CIS: Attagene CIS-FACTORIAL HepG2 Assay for human E2F Transcription Factor 1 (AID 2282935). Particulars: HepG2 Attagene cis-reporter, E2F reporter RNA transcripts; actives raise or lower the signal. In short, it runs like this:
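Transient MRTU transfection of HepG2; 24 h compound exposure; RNA → oligo(dT) RT → PCR → FAM label → HpaI cut → CE fluorescence. Gain/loss of signal fit against DMSO.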

A short description of assay [10]: ATG_E_Box_CIS: Attagene CIS-FACTORIAL HepG2 Assay for human Enhancer Box (E-box) (AID 2282936). The conditions noted are these: HepG2 E-box cis-reporter transcription, actives raise or lower the signal. In a few lines:
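Transiently transfected HepG2, endogenous TF-driven reporters, 24 h dosing. Readout: RT-PCR plus capillary electrophoresis of fluorescent reporter fragments. Gain or loss of signal fitted bidirectionally against DMSO baseline.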

Assay [11] in a line: ATG_M_61_CIS: Attagene CIS-FACTORIAL HepG2 Assay for M61 Transcription Factor (Internal Marker) (AID 2282937). The conditions noted are these: HepG2 Attagene CIS-FACTORIAL M61 internal marker reporter; actives raise or lower the signal. In a few lines: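 Multiplexed reporter mRNA assay, HepG2 human hepatoma cells, 24 h treatment. Signal: FAM-labelled, HpaI-digested RT-PCR fragments by CE. Fit: bidirectional, baseline DMSO.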

Assay [12] in a line: ATG_EGR_CIS: Attagene CIS-FACTORIAL HepG2 Assay for human Early Growth Response 1 (EGR1) (AID 2282938). Particulars: HepG2 Attagene CIS-FACTORIAL EGR reporter mRNA; actives raise or lower the signal. In short, it runs like this:
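Multiplexed cis-reporter system in human hepatoma HepG2 cells, transiently transfected. Cells are dosed for 24 h; reporter transcripts are amplified, fluorescently tagged and sized by capillary electrophoresis, with DMSO as negative control.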

The nature of assay [13]: ATG_M_19_CIS: Attagene CIS-FACTORIAL HepG2 Assay for M19 Transcription Factor (Internal Marker) (AID 2282939). Particulars: HepG2 Attagene CIS-FACTORIAL M19 internal marker reporter; actives raise or lower the signal. In short, it runs like this: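 Transfect HepG2 with MRTU reporter library → dose chemical, 24 h → isolate total RNA, reverse-transcribe with oligo(dT) → PCR, 6-FAM label, HpaI cut (2 h, 37 C) → capillary electrophoresis. Bidirectional fit vs DMSO.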

Assay [14] can be described thus: ATG_ERE_CIS: Attagene CIS-FACTORIAL HepG2 Assay for Estrogen Response Element (ERE) (AID 2282940). Particulars: HepG2 ERE cis-reporter, Attagene RNA transcript; actives raise or lower the signal. In a few lines:
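Transient MRTU transfection of human HepG2; cis-element promoters; 24 h dosing; total RNA → RT (oligo dT) → PCR → 6-FAM primer extension → HpaI digest → CE fluorescence. Bidirectional fit, DMSO baseline.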

A short description of assay [15]: ATG_Ets_CIS: Attagene CIS-FACTORIAL HepG2 Assay for human Erythroblast Transformation Specific (ETS) (AID 2282941). Particulars: HepG2 ETS cis-reporter transcription, actives raise or lower the signal. In a few lines: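 Bidirectional fit versus DMSO of reporter mRNA signal, detected by RT-PCR and capillary electrophoresis in HepG2 cells transiently transfected with cis-element reporters and dosed 24 h.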

Assay [16] addresses Hepatocyte nuclear factor 3-beta (Homo sapiens) (UniProt Q9Y261). Put plainly: ATG_FoxA2_CIS: Attagene CIS-FACTORIAL HepG2 Assay for human Forkhead box A2 (FOXA2) (AID 2282942). Particulars: HepG2 cis-reporter transcription factor activity, 24 h; actives raise or lower the signal. In a few lines:
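Multiplexed cis-element reporter assay in transiently transfected HepG2. Twenty-four hours post-dosing, RNA was reverse-transcribed, amplified, FAM-labelled, HpaI-digested and separated by CE. Activity gain or loss relative to DMSO.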

A short description of assay [17]: ATG_FoxO_CIS: Attagene CIS-FACTORIAL HepG2 Assay for human Forkhead box O (FoxO) (AID 2282943). Particulars: HepG2 Attagene cis-reporter, FoxO element, mRNA; actives raise or lower the signal. In short, it runs like this: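 Transfected HepG2 reporter cells exposed to test chemical for 24 h; reporter RNA measured by reverse transcription, PCR and fluorescent capillary electrophoresis; curves fitted for increases and decreases against DMSO.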

Assay [18] can be described thus: ATG_GATA_CIS: Attagene CIS-FACTORIAL HepG2 Assay for human GATA Binding Protein (AID 2282944). Particulars: HepG2 GATA cis-element reporter, Attagene multiplex mRNA; actives raise or lower the signal. In a few lines: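 Transient MRTU transfection, HepG2, 24 h compound exposure. Total RNA → oligo(dT) RT → PCR → 6-FAM primer extension → HpaI cut → CE. Bidirectional fit vs DMSO.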

A short description of assay [19]: ATG_GLI_CIS: Attagene CIS-FACTORIAL HepG2 Assay for human Zinc Finger Protein GLI1 (AID 2282945). Particulars: HepG2, Attagene cis-factorial reporter mRNA, GLI element; actives raise or lower the signal. In a few lines:
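Transiently transfected HepG2 cells report endogenous transcription factor activity via cis-element-driven reporter units. After 24 h compound exposure, reporter mRNA was measured by RT-PCR with capillary electrophoresis; bidirectional fitting against DMSO baseline.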

Transcription factor E2F1 (Homo sapiens), sequence (Q01094 whole entry, looked up): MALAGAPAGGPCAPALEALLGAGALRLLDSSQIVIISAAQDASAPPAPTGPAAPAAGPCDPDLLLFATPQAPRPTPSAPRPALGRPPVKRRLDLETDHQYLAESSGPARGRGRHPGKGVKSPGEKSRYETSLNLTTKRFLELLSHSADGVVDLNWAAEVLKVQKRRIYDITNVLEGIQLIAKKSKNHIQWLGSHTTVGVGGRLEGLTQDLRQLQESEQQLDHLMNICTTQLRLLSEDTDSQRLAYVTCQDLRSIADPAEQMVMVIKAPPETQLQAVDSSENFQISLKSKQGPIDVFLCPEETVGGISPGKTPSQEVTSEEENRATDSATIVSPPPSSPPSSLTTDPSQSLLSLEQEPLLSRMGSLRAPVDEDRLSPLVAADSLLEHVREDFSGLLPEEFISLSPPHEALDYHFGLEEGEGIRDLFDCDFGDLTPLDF
Hepatocyte nuclear factor 3-beta (Homo sapiens), sequence (Q9Y261 whole entry, looked up): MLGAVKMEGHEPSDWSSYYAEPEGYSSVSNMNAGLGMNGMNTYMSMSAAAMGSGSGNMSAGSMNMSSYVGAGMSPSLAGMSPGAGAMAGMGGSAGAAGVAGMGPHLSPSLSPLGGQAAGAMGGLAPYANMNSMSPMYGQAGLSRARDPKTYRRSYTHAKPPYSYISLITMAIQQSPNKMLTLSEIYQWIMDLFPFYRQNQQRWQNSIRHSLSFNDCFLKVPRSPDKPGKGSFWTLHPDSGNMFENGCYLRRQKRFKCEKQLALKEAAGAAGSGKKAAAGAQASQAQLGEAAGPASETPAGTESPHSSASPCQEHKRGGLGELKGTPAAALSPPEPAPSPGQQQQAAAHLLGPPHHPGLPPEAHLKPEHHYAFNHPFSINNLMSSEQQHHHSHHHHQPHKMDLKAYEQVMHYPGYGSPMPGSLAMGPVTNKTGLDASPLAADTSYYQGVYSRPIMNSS
Aryl hydrocarbon receptor (Homo sapiens), sequence (P35869 whole entry, looked up): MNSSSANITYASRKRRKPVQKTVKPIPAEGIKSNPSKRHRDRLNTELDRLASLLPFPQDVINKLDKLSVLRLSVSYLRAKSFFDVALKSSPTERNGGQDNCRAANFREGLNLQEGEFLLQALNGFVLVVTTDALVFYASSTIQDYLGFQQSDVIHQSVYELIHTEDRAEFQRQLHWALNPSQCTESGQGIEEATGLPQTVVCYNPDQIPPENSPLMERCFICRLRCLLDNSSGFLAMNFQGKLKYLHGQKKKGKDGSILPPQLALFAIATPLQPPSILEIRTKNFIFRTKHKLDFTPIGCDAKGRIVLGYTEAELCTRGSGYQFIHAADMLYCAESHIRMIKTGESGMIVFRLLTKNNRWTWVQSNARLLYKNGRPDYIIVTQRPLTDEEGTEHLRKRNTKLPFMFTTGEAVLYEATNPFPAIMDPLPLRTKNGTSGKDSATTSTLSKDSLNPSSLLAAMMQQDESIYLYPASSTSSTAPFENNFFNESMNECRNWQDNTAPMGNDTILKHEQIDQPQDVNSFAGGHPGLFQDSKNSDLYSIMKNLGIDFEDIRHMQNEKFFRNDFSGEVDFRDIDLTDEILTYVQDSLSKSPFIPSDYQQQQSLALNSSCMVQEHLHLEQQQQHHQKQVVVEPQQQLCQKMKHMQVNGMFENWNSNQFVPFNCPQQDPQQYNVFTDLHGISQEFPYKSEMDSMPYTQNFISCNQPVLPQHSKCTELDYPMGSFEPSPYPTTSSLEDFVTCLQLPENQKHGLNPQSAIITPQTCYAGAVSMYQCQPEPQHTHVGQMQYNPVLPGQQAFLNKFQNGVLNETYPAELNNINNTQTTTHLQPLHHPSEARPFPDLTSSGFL
CCAAT/enhancer-binding protein beta (Homo sapiens), sequence (P17676 whole entry, looked up): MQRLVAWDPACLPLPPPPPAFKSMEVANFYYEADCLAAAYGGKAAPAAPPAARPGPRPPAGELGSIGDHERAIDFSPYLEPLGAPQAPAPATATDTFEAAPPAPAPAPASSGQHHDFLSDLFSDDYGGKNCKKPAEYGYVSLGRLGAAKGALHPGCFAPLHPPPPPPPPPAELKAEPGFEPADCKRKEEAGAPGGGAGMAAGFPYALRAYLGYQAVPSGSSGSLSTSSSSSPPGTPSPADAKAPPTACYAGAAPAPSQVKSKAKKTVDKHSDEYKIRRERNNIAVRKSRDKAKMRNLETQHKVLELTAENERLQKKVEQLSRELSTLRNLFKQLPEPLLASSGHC

For the compound `OCc1cccnc1`, the compound was called inactive in assay [1], in [2], in assay [3], in [4], in [5] and in assay [6]. Besides, the compound was called inactive in [7], in [8], in [9], in assay [10], in assay [11] and in assay [12]. The call in assay [13], in [14], in [15], in [16], in assay [17] and in assay [18] was inactive. In addition, in assay [19], the outcome was inactive.
For the compound `NCCOCCO`, the call in [1], in [2], in assay [3], in assay [4], in [5] and in assay [6] was inactive. For the same compound, the outcome in assay [7], in assay [8], in assay [9], in [10], in [11] and in assay [12] was inactive. For the same compound, the compound was classed as inactive in [13], in [14], in assay [16], in assay [17], in [18] and in assay [19].
As for `CC(C)c1ccc(C(C)C)cc1`, the compound was called inactive in assay [1], in assay [2], in assay [4], in assay [5], in assay [6] and in [7]. The result in assay [8], in assay [9], in [10], in [11], in [12] and in assay [13] was inactive. The compound was called inactive in assay [15], in [16], in [17], in assay [18] and in assay [19]. For the same compound, the AC50 in assay [3] is 156 µM (active); in [14], 155 µM (active).
In the case of `Nc1ccc(S(=O)(=O)O)c(N)c1`, the compound was called inactive in assay [1], in assay [2], in assay [3], in assay [4], in assay [5] and in [6]. Moreover, the compound was classed as inactive in assay [7], in assay [8], in assay [9], in assay [10], in assay [11] and in assay [12]. Also, the outcome in assay [13], in assay [15], in assay [16], in assay [17] and in assay [18] was inactive.
Consider `CCCC(=O)C(C)=O`, for which the result in [1], in assay [2], in assay [3], in [4], in [5] and in [6] was inactive. The compound was classed as inactive in assay [7], in assay [8], in assay [9], in [10], in assay [11] and in [12]. Besides, the compound was called inactive in assay [13], in assay [15], in assay [16], in [17], in assay [18] and in assay [19].
Consider `CC(=O)OCc1ccc2c(c1)OCO2`, for which the compound was called inactive in [1], in assay [2], in assay [3], in assay [4], in assay [5] and in assay [6]. Also, the result in [7], in [8], in [9], in [10], in assay [11] and in assay [12] was inactive. Also, the result in assay [13], in assay [15], in assay [16], in [17], in [18] and in assay [19] was inactive.
`Sc1nc(S)nc(S)n1`: the call in [1], in assay [2], in assay [3], in [4], in assay [5] and in [6] was inactive. For the same compound, the result in assay [7], in [8], in assay [9], in assay [10], in [11] and in assay [12] was inactive. Besides, the outcome in [13], in assay [15], in assay [16], in assay [17] and in assay [18] was inactive.
Take `OCCCCCO`: the result in assay [1], in assay [2], in assay [3], in [4], in assay [5] and in assay [6] was inactive. Besides, the call in assay [7], in assay [8], in assay [9], in assay [10], in assay [11] and in assay [12] was inactive. The call in [13], in [14], in assay [16], in [17], in assay [18] and in [19] was inactive.
